{
  "source": "ChEMBL document CHEMBL3988442",
  "about": "“University of Dundee, Small-Polar-MMV Screening Library” (2021)",
  "data": [
    {"system": "Trypanosoma cruzi", "assay": "Trypanosoma cruzi phosphomannomutase and mannose-1-phosphate guanylyltransferase assay", "assay_type": "functional", "design": "scale not given: direction of the effect not stated beside the values", "details": "10 µM", "units": {"Percent Effect": "%"}, "values": [
      {"compound": "CC(C)c1nc(C2CCCN(C(=O)c3ccnc(N(C)C)c3)C2)no1", "note": "(centres undefined)", "Percent Effect": -3.62},
      {"compound": "Cc1cnn(CC2CCCN2C(=O)c2cccnc2N(C)C)c1", "note": "(centres undefined)", "Percent Effect": 1.42},
      {"compound": "CC(NC(=O)NCc1cccc(Cl)c1)(C(=O)O)c1ccco1", "note": "(centres undefined)", "Percent Effect": 5.32},
      {"compound": "Cc1cnc(CN2CCCC(c3cc(C(N)=O)[nH]n3)C2)cn1", "note": "(centres undefined)", "Percent Effect": -3.01}
    ]},
    {"molecular_target": "T1, Arginase-2, mitochondrial (Homo sapiens) (UniProt P78540)", "T1 sequence (whole entry)": "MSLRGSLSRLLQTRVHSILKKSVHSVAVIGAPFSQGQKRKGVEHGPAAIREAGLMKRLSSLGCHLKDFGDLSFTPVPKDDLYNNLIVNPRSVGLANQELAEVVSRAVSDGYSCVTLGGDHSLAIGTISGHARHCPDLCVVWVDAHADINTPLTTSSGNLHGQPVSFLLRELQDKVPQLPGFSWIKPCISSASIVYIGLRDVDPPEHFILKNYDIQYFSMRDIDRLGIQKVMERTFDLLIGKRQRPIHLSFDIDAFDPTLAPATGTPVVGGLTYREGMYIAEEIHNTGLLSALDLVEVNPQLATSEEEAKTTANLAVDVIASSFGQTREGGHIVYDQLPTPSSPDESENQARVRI", "assay": "in vitro enzyme assay to detect the production of urea directly proportional to the activity of Arginase II", "assay_type": "functional", "design": "scale not given: in the data most compounds retested in dose-response had high values", "details": "30 µM", "units": {"Percent Effect": "%"}, "values": [
      {"compound": "COc1ccccc1Oc1ncccc1CNC(=O)C(O)C(F)(F)F", "note": "(centres undefined)", "Percent Effect": 3.78},
      {"compound": "Cc1nn(CCO)c(C)c1CNC1CCc2c(F)cccc21", "note": "(centres undefined)", "Percent Effect": 5.95},
      {"compound": "CCOC(=O)Cn1cccc(S(=O)(=O)N2CCCC2)c1=O", "Percent Effect": -11.3},
      {"compound": "CN(CC(=O)N1CCCC1c1noc(C2CC2)n1)S(C)(=O)=O", "note": "(centres undefined)", "Percent Effect": 3.78},
      {"compound": "OC(CN(Cc1ccccc1)Cc1ccon1)c1cccs1", "note": "(centres undefined)", "Percent Effect": 8.11},
      {"compound": "Cc1nn(CCO)c(C)c1CNC1CCOc2ccccc21", "note": "(centres undefined)", "Percent Effect": -9.19},
      {"compound": "CN(Cc1ccccn1)C1CC2(CCN(Cc3ccccn3)CC2)C1", "Percent Effect": -16.8},
      {"compound": "COc1ccc(C)cc1C(C(=O)O)N1CCN(Cc2ccccn2)CC1", "note": "(centres undefined)", "Percent Effect": 4.87},
      {"compound": "CN1CCC(N(Cc2ccccc2F)C(=O)NCc2ccncc2)CC1", "Percent Effect": 5.95},
      {"compound": "CCCNC(=O)c1cc(Br)c2c(c1)OCCO2", "Percent Effect": 5.95},
      {"compound": "CCn1ccnc1C1CCCN(C(=O)c2sc(C)nc2C)C1", "note": "(centres undefined)", "Percent Effect": 2.7},
      {"compound": "Cc1cc(C)cc(OCC(O)CN2CCN(c3nccs3)CC2)c1", "note": "(centres undefined)", "Percent Effect": 4.87},
      {"compound": "CNC(=O)[C@H]1C[C@@H]2CN(C(=O)c3cccnc3)C[C@@H]2N1S(C)(=O)=O", "Percent Effect": 5.95},
      {"compound": "O=C(c1coc(CN2CCN(c3ccccc3F)CC2)n1)N1CC=CC1", "Percent Effect": 5.95},
      {"compound": "CN(C)c1ncccc1CN1CCOC(C(=O)Nc2ccccc2)C1", "note": "(centres undefined)", "Percent Effect": 1.62},
      {"compound": "Cc1noc(CNC(=O)N2CCN(c3nc(C)c(C)s3)CC2)n1", "Percent Effect": 5.95},
      {"compound": "NC(=O)CCCNC(=O)c1cc(Br)c2c(c1)OCCO2", "Percent Effect": 3.78},
      {"compound": "COc1ccccc1Oc1ncccc1CNC(=O)C(C)CN", "note": "(centres undefined)", "Percent Effect": 11.3},
      {"compound": "COCC(=O)N1CCC(c2cncc(-c3cccc(F)c3)n2)CC1", "Percent Effect": -5.95},
      {"compound": "COCc1csc(NC(=O)N2CCC(Cc3cnn(C)c3)C2)n1", "note": "(centres undefined)", "Percent Effect": 2.7},
      {"compound": "COCCCC1CCCN(C(=O)CCc2csc(N)n2)C1", "note": "(centres undefined)", "Percent Effect": 3.78},
      {"compound": "CCn1c(NCc2ccccc2)nc2c(C)nn(C)c2c1=O", "Percent Effect": 8.11},
      {"compound": "N#Cc1ccc(OCC(O)CN2CCN(c3nccs3)CC2)cc1", "note": "(centres undefined)", "Percent Effect": 5.95},
      {"compound": "O=C(Cn1nc2c(cc1=O)CCCC2)NC(C(=O)O)c1ccccc1", "note": "(centres undefined)", "Percent Effect": -2.7},
      {"compound": "CN(Cc1ccco1)[C@@H]1CN(CC2CCOCC2)C[C@@H]2CCCO[C@@H]21", "Percent Effect": 7.03},
      {"compound": "Cc1cccc(C(=O)N2CCCC(c3nccn3Cc3cscn3)C2)n1", "note": "(centres undefined)", "Percent Effect": 9.19},
      {"compound": "CN(C)C1CCCN(C(=O)CCc2csc(N)n2)CC1", "note": "(centres undefined)", "Percent Effect": 1.62},
      {"compound": "c1ccc(OC2COC3(CCN(CC4CC4)CC3)C2)nc1", "note": "(centres undefined)", "Percent Effect": -16.8},
      {"compound": "CC(C)CN1CCC(NC(=O)c2ccc(Cl)cc2Cl)CC1", "Percent Effect": -7.03},
      {"compound": "CC(C)N(C)C(=O)c1coc(CN2CCN(c3ccccc3F)CC2)n1", "Percent Effect": 7.03},
      {"compound": "COc1cc(C2SC(C)=Nc3c2c(=O)[nH]n3C2CCCC2)ccc1O", "note": "(centres undefined)", "Percent Effect": 3.78},
      {"compound": "CN(Cc1ccco1)[C@@H]1CN(Cc2ccc(F)cc2)[C@@H]2CCCO[C@H]12", "Percent Effect": 2.7},
      {"compound": "O=C(Cn1nc2c(cc1=O)CSCC2)N[C@@H](Cc1ccccc1)C(=O)O", "Percent Effect": 11.3},
      {"compound": "COCc1ccc(C(=O)N(CCC#N)Cc2ccccn2)cc1", "Percent Effect": 0.54},
      {"compound": "CCN1CCC(NC(=O)c2ccc(F)cc2I)CC1", "Percent Effect": -1.62}
    ]}
  ]
}
